In PubChem BioAssay AID540333 (Southern Research Specialized Biocontainment Screening …, 2011):
Hit rate of the full screen: of about 10,000 compounds, about 320 (3.2%) were called active. The full list was thinned out, with actives kept by preference. Values without a mark were called inactive. Cut-off read from the data, not from the text of the source: active = CPE inhibition mostly above about 9.1% (no sharp cut-off); inactive = mostly below about 7.2%.

Experiment: antivirals protecting cells from dengue CPE – CPE readout, HTS (AID 540333)
Details: Dengue virus CPE inhibition in host cells, at 20 µM; hits give high values

SMILES | CPE inhibition
Cc1ccc(OCCN(C)C)c([N+](=O)[O-])c1 | 0.995%
COc1cc2c(cc1OC)CN(c1ccc([N+](=O)[O-])cc1C#N)CC2 | 0.37%
COc1ccc(CC(=O)NNc2ncnc3c2cnn3-c2ccc(C)cc2)cc1OC | 2.76%
CCOC(=O)C(=CNc1ccc(NC2=NCC(C)S2)cc1)C(=O)OCC (stereo unspecified) | 10.9% (active)
CCOC(=O)c1cccc(S(=O)(=O)N2CCCC2)c1 | 0.06%
Cc1c(NC(=O)/C(C#N)=C/c2ccc(-c3ccccc3Cl)o2)c(=O)n(-c2ccccc2)n1C | 3.41%
Cc1ccccc1C(=O)NCCCCc1ccccc1 | 0.125%
Cc1ccc(C2CC(=O)C=C(NCC(C)C)C2)cc1 (stereo unspecified) | inactive
Cc1[nH][nH]c(=O)c1C | 0.36%
C/C(=N\Nc1ccc([N+](=O)[O-])cc1)c1ccc(-n2nncc2C)cc1 | inactive
CC(=O)c1cccc(NC(=O)C(OC(=O)c2cccs2)c2ccccc2)c1 (stereo unspecified) | 0.01%
COc1ccc(NS(=O)(=O)c2ccc3nc(COc4ccc(Cl)c(C)c4)[nH]c3c2)cc1 | 1.16%
CN(C)c1ccc(-c2nc3ccccn3c2/N=C/c2ccc(Br)cc2)cc1 | 14.2% (active)
C/C(=N\NC(=O)COc1ccc(C(C)(C)C)cc1)c1ccc(-n2ccnc2)cc1 | 10.2% (active)
Cn1cnc(C(=O)N2CCN(C(=O)OC(C)(C)C)CC2)c1C(=O)N1CCN(C(=O)OC(C)(C)C)CC1 | 1.25%
O=C(CCC(=O)N1CCN(S(=O)(=O)c2ccc(Cl)cc2)CC1)NCc1ccccc1 | 0.355%
COc1ccc(C(=O)N[C@H](C(=O)OCC(=O)NC(=O)c2cccn2C)C(C)C)cc1 | inactive
S=C(c1ccc(-c2ccccc2Cl)o1)N1CCCCC1 | 2.92%
Cc1ccc(NC(=O)COC(=O)C2(c3ccc(Cl)cc3)CCCC2)cc1 | 10.5% (active)
COc1cccc(C(=O)NC(=S)Nc2ccc(N(C)C)cc2)c1 | inactive
O=c1c2ccccc2cnn1Cc1n[nH]c(=S)n1-c1ccccc1 | 0.01%
COc1ccc(NCc2ccccc2[N+](=O)[O-])cc1OC | 1.54%
O=C(COC(=O)Cc1c[nH]c2ccccc12)Nc1cccc2ccccc12 | 0.635%
COC(=O)c1cnn(-c2nc(OC)cc(OC)n2)c1C | 0.205%

SMILES | CPE inhibition
Cc1ccc(-n2c(SCC(=O)N3CC(=O)Nc4ccccc43)nc3ccccc3c2=O)cc1 | 2.37%
O=C(COc1ccc(Br)cc1Cl)NC1CCCCC1 | 0.99%
CC(C)c1nc(C#N)c(N2CCOCC2)o1 | inactive
C=CCOC(=O)C1=C(C)NC(SCC(N)=O)=C(C#N)C1c1cccs1 (stereo unspecified) | 0.32%
NS(=O)(=O)c1ccc(NC(=S)NCc2ccccc2Cl)cc1 | 1.7%
Cc1cc(C(=O)OC(C(=O)Nc2ccc(C)c(Cl)c2)c2ccccc2)c(C)o1 (stereo unspecified) | 14.6% (active)
COC(=O)c1ccccc1NC(=O)C1CCCO1 (stereo unspecified) | 3.31%
O=C(/C(=C\c1ccccc1)c1nc2ccccc2[nH]1)c1ccc(Cl)cc1 | inactive
Cc1cc(C(=O)N/N=C/c2cc(Br)cc([N+](=O)[O-])c2O)c2ccccc2n1 | 0.34%
CCOC(=O)[C@H]1[C@H]2COc3ccccc3[C@@H]2N2C(=O)c3cc(Cl)ccc3NC(=O)[C@@]12C | 4.61%
CCCCn1c(SCc2nc3ccccc3s2)nc2ccccc2c1=O | inactive
O=S(=O)(Nc1ccc(N=Nc2ccc(O)c3ccccc23)cc1)c1ccccc1 | 10.4% (active)
O=C(CN1C2=NCCCN2c2ccccc21)c1cccc(Br)c1 | 4%
CC(=O)CC[C@@H](C)O[C@@H]1OC(C)[C@H](O)CC1O (stereo partly specified) | 0.175%
NS(=O)(=O)c1ccc(NC(=O)COC(=O)C2(c3ccc(F)cc3)CCCC2)cc1 | 0.475%
CN(C)c1cccc2c1C(=O)c1ccccc1C2=O | inactive
CCCCn1[nH]c(-c2ccccc2)cc1=O | inactive
Cc1ccc(S(=O)(=O)N(CC(=O)Nc2ccccc2-c2ccccc2)c2ccc(C)cc2C)cc1 | 10.8%
COc1ccc(CN(C)C2c3ccccc3-c3ccccc32)cc1 | 1.16%
CC(C)(C)OC(=O)N1CCC(NC(=O)c2ncn(Cc3ccccc3)c2C(=O)NC2CCN(C(=O)OC(C)(C)C)CC2)CC1 | 39.3% (active)
Cn1cnnc1SC1c2cccc3cccc(c23)C1NS(=O)(=O)c1ccccc1 (stereo unspecified) | 0.485%
O=C(NC1CCCC1)C(c1ccncc1)N(Cc1ccccc1)C(=O)c1ccc(-c2ccccc2)[nH]1 (stereo unspecified) | 3.1%
O=C(c1cc(-c2ccccc2)nn1CC1CC(c2cccnc2)=NO1)N1CCOCC1 (stereo unspecified) | 0.185%
Cc1ccc([N+](=O)[O-])cc1S(=O)(=O)NCCc1c(C)[nH]c2ccccc12 | 1.95%

SMILES | CPE inhibition
Cc1ccc(NC(=O)C(OC(=O)c2ccc(NC(N)=O)cc2)c2ccccc2)cc1Cl (stereo unspecified) | 15.2% (active)
COC(=O)N(NC(=O)C(O)(c1ccccc1)c1ccccc1)c1ccccc1 | 1.2%
O=C(CCc1ccc(Oc2cc([N+](=O)[O-])cc([N+](=O)[O-])c2)cc1)N1CCCCCC1 | 12.4% (active)
CCOC(=O)c1c(NC(=O)C2=C(C)NC(=S)NC2c2ccc(F)cc2F)sc(C)c1C (stereo unspecified) | 32.4% (active)
Cc1ccc(S(=O)(=O)N2CCCCC2)cc1C(=O)OCC(=O)NC(=O)NC12CC3CC(CC(C3)C1)C2 | 0.11%
COC(=O)c1c(NC(=O)CN(c2ccccc2)S(C)(=O)=O)sc2c1CCCC2 | 18% (active)
CC(C)(C)CNC(=O)c1cccc2c1C(=O)c1ccc(N3CCCC3)cc1S2(=O)=O | 0.02%
N#Cc1ccsc1NC(=O)CN1CCN(c2ccccc2O)CC1 | inactive
C=CCOC(=O)C1=C[C@@H](c2ccc(C(F)(F)F)cc2)C[C@@H](OCCCCO)O1 | 0.15%
C/C(=N\NC(=O)CNc1cccc(C(F)(F)F)c1)c1ccc(Br)cc1 | 3.77%
CCOC(=O)c1cc(-c2ccccc2)sc1NC(=O)C(C)C | 0.57%
Cc1ccc(N/N=C(\C#N)C(N)=S)c(C)c1 | 4.94%
COc1ccc(NC(=O)/C=C/c2ccccc2[N+](=O)[O-])c(OC)c1 | 0.44%
CCOC(=O)c1cccc(C2=CC(=O)C[C@H](c3ccc(OC)cc3)C2)c1 | 11.8% (active)
Cc1ccc(NC(=O)c2ccc(OC(F)F)cc2)cc1S(=O)(=O)N(C)C | inactive
Cc1ccccc1-n1c(-c2csc(C)c2C)n[nH]c1=S | 0.5%
O=C(Nc1ccc(Cl)c(C(F)(F)F)c1)[C@@H]1CC=C[C@@H]2CCN(Cc3ccc(Cl)c(Cl)c3)C(=O)[C@@H]21 | 9.69%
CCn1c(SCC(=O)N/N=C/c2c[nH]c3ccccc23)nnc1-c1ccc(C(C)(C)C)cc1 | 14.2% (active)
COc1cc(OC)cc(-c2c(-c3cccs3)c3cc(-c4cccc5[nH]ccc45)ccc3n2C)c1 | 11.7% (active)
Cn1c(SCC(=O)N2c3ccccc3Sc3ccccc32)nc2ccccc21 | 10.5%
FC(F)Oc1ccccc1NC(=S)Nc1cccc(Cl)c1Cl | 0.195%
Cc1c(Cl)cccc1NC(=S)NCc1cccn1C | 0.255%
COc1ccc(O)c(C(=O)c2cc(C(=O)NCCc3ccccc3)c(=O)n(CCc3ccccc3)c2)c1 | 15.6% (active)
O=C(CSc1nnc(SCc2cccc3ccccc23)s1)N/N=C/c1c[nH]c2ccccc12 | 23.8% (active)

SMILES | CPE inhibition
CC(C)(C)[C@H]1C=C(C(=O)Nc2ccccc2)O[C@@H](OCCCCO)C1 | inactive
CCCc1cc(=O)[nH]c(SCC(=O)N2CCN(S(=O)(=O)c3ccc4ccccc4c3)CC2)n1 | inactive
O=C(C[n+]1cc(-c2ccccc2)n2c1CCC2)Nc1nc(-c2ccc(F)cc2)cs1 | 17% (active)
O=C(c1ccc(COc2ccc(Br)cc2)o1)N1N=C(C(F)F)CC1(O)C(F)F (stereo unspecified) | 2.42%
N/C(=N\OC(=O)Cc1ccccc1[N+](=O)[O-])c1ccncc1 | 0.175%
O=C(COc1ccccc1[N+](=O)[O-])N/N=C/c1cccs1 | inactive
COC(=O)c1c(NC(=O)COC(=O)c2ccc(Cl)cc2[N+](=O)[O-])sc2c1CCCCC2 | 3.41%
CC(=O)c1ccc(N2Cc3ccccc3/C2=N\C(=O)Nc2ccccc2)cc1 | 1.88%
C[C@H](NC(=O)c1ncn(C)c1C(=O)N[C@@H](C)c1ccccc1)c1ccccc1 | 0.505%
COc1ccc(N(C(=O)CSCC(=O)Nc2cc(C)on2)C(C(=O)NC2CCCCC2)c2ccc(O)c(O)c2)cc1 (stereo unspecified) | inactive
CC1CC(C)CN(C(=O)C(NS(=O)(=O)c2ccc(Br)s2)c2ccccc2)C1 (stereo unspecified) | 24.6% (active)
Cc1ccc(/C=C2\SC(=S)N(CCCC(=O)Nc3nccs3)C2=O)cc1 | 0.46%
CCn1c(COc2ccc(Cl)cc2)nnc1SC1CCc2ccccc2C1=O (stereo unspecified) | 1.03%
Cc1ccc(C)c(S(=O)(=O)Nc2nc(C)c(C(=O)Nc3ccccc3)s2)c1 | inactive
CN(c1cccc(NC(=O)CN(c2ccc(Cl)c(Cl)c2)S(=O)(=O)c2ccccc2)c1)S(C)(=O)=O | 5.86%
COc1cccc(N2C(C(C)=O)=NN(c3ccccc3)C2c2ccc(N3CCOCC3)cc2)c1 (stereo unspecified) | 2.42%
CCOc1ccc(NCc2nnc(SCc3ccc(Cl)cc3)n2-c2ccccc2)cc1 | 15.5% (active)
CCN(CC)S(=O)(=O)c1ccc(NS(=O)(=O)c2ccc(O)c([N+](=O)[O-])c2)cc1 | 0.085%
O=C(COc1ccc2c(-c3ccccc3)cc(=O)oc2c1)NCc1cccs1 | 0.675%
Cc1ccc(C(=O)CCC(=O)Nc2ccc(Cl)c(S(=O)(=O)Nc3cccc(Cl)c3)c2)cc1 | 4.45%
CCO[C@H]1OC(C(N)=O)=C[C@@H](C(C)(C)C)[C@@H]1CCCO | inactive
O=C(/C=C/c1ccc(Br)cc1)NC(=S)Nc1ccc(S(=O)(=O)Nc2nccs2)cc1 | inactive
Cc1ccc(NC(=O)CCNC(=O)c2ccccc2Cl)cc1S(=O)(=O)N(C)C | 0.01%
Cc1ccc(NC(=O)c2cc(S(=O)(=O)NCCc3ccccc3)ccc2F)cc1Cl | 2.79%
